{"source": "the supplement of paper PMC6522484", "note": "± gives the standard deviation of the averaged measurements."}
{"test_system": "DLD1", "assay": "cell viability (CellTiter-Glo) relative to plate median (fraction of plate median); higher = more viable cells", "conditions": "5 µM; treatment time 24 h; reporter: 7TFP", "procedure,_shortened": "(§1)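 Cells were seeded in 384-well plates; these were colorectal cancer lines stably transduced with lentiviral 7TFP or TCF4/Wnt firefly luciferase reporters. After 24 h, library compounds went in at a final 5 µM, and exposure lasted 24 h. Parallel plates were then read for firefly luciferase or CellTiterGlo luminescence, each well normalised to its plate median, with two independent replicates averaged.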"}
{"smiles": "CN1CCN(CCCN2c3ccccc3Sc3ccc(C(F)(F)F)cc32)CC1", "cell viability": "0.999 ± 0.0014"}
{"smiles": "CC(=O)O[C@H]1CC[C@]2(C)[C@H]3CC[C@@]4(C)[C@H](c5ccoc5)OC(=O)[C@H]5O[C@]54[C@]3(C)[C@H](OC(C)=O)C[C@H]2C1(C)C", "note": "[3beta-ACETOXYDEOXODIHYDROGEDUNIN]", "cell viability": "1.03 ± 0.054"}
{"smiles": "CCCCCCNC(=O)n1cc(F)c(=O)[nH]c1=O", "cell viability": "1.06 ± 0.042"}
{"smiles": "CC12CCC3c4ccc(OCc5ccccc5)cc4CCC3C1C[C@@H](O)[C@@H]2O", "note": "(some centres undefined)", "cell viability": "1.08 ± 0.085"}
{"smiles": "CC1CC(OC(=O)C(O)c2ccccc2)CC(C)(C)N1C", "note": "(centres undefined)", "cell viability": "1 ± 0.011"}
{"smiles": "NC(=O)N1c2ccccc2CC(=O)c2ccccc21", "cell viability": "0.9 ± 0.09"}
{"smiles": "CN1CCN(CC(=O)N2c3ccccc3C(=O)Nc3cccnc32)CC1", "cell viability": "0.944 ± 0.022"}
{"smiles": "O.O.O.O.O=C([O-])CC(O)(CC(=O)[O-])C(=O)[O-].[Li+].[Li+].[Li+]", "cell viability": "0.955 ± 0.11"}
{"smiles": "CC1(C)S[C@@H]2[C@H](NC(=O)[C@H](N)c3ccc(O)cc3)C(=O)N2[C@H]1C(=O)O", "cell viability": "0.928 ± 0.049"}
{"smiles": "CC(C)c1c(C(=O)Nc2ccccc2)c(-c2ccccc2)c(-c2ccc(F)cc2)n1CC[C@@H](O)C[C@@H](O)CC(=O)O", "cell viability": "0.9915 ± 0.0092"}
{"smiles": "CCC1(C)OC(=O)N(C)C1=O", "note": "(centres undefined)", "cell viability": "1.04 ± 0.014"}
{"smiles": "C=C1CC[C@@H]2[C@](C)(CO)[C@H](O)CC[C@@]2(C)[C@@H]1C/C=C1/C(=O)OC[C@H]1O", "cell viability": "1.03 ± 0.021"}
{"smiles": "C=CC[C@@H]1/C=C(\\C)C[C@H](C)C[C@H](OC)[C@H]2O[C@@](O)(C(=O)C(=O)N3CCCC[C@H]3C(=O)O[C@H](/C(C)=C/[C@@H]3CC[C@@H](O)[C@H](OC)C3)[C@H](C)[C@@H](O)CC1=O)[C@H](C)C[C@@H]2OC", "cell viability": "1.02 ± 0.22"}
{"smiles": "COc1cc2c(cc1OC)-c1cc3ccc(OC)c(OC)c3c[n+]1CC2", "cell viability": "0.983 ± 0.067"}
{"test_system": "HCT116", "assay": "cell viability (CellTiter-Glo) relative to plate median (fraction of plate median); higher = more viable cells", "conditions": "5 µM; treatment time 24 h; reporter: TCF4/Wnt", "procedure,_shortened": "as §1"}
{"smiles": "Cc1ccc(C(=O)c2ccc(CC(=O)O)n2C)cc1", "cell viability": "1.01 ± 0.023"}
{"smiles": "CC[C@H]1OC(=O)[C@H](C)[C@@H](O[C@H]2C[C@@](C)(OC)[C@@H](O)[C@H](C)O2)[C@H](C)[C@@H](O[C@@H]2O[C@H](C)C[C@H](N(C)C)[C@H]2O)[C@](C)(O)C[C@@H](C)CN(C)[C@H](C)[C@@H](O)[C@]1(C)O", "cell viability": "0.8915 ± 0.0035"}
{"smiles": "COc1ccc2ccc(=O)oc2c1", "cell viability": "0.992 ± 0.025"}
{"smiles": "CCC(=O)O[C@@H]1[C@@H](OC2C(C)/C=C/C(=O)OC(C)C(CO[C@@H]3O[C@H](C)[C@@H](OC(=O)CC)[C@@H](OC)[C@H]3OC)C3OC3/C=C/C(=O)C(C)(O)CC2C)O[C@@H](C)C[C@H]1OC", "note": "(some centres undefined) [Chalcomycin B]", "cell viability": "1.06 ± 0.064"}
{"smiles": "Nc1nc2c(ncn2COCCO)c(=O)[nH]1", "cell viability": "1.01 ± 0.034"}
{"smiles": "CC1(C)CC[C@]2(C)CC[C@]3(C)C(=CC[C@@H]4[C@@]5(C)CC[C@H](O)C(C)(C)[C@@H]5CC[C@]43C)[C@@H]2C1", "note": "[beta-AMYRIN]", "cell viability": "0.962 ± 0.016"}
{"smiles": "O=C(O)c1ccccc1Nc1ccccc1", "cell viability": "1.03 ± 0.14"}
{"smiles": "C[C@@H]1O[C@@H](O[C@H]2[C@H](O[C@H]3CC[C@@]4(C)[C@@H](CC[C@]5(C)[C@@H]4CC=C4[C@@H]6CC(C)(C)CC[C@]6(C(=O)O)CC[C@]45C)[C@]3(C)CO)OC[C@H](O)[C@@H]2O)[C@H](O)[C@H](O)[C@H]1O", "cell viability": "1.05 ± 0.1"}
{"smiles": "CC(=O)Nc1ccccc1", "cell viability": "0.97 ± 0.043"}
{"smiles": "CC(=O)OCC(=O)[C@@]1(O)[C@H](OC(C)=O)C[C@H]2[C@@H]3CCC4=CC(=O)C=C[C@]4(C)[C@@]3(F)[C@@H](O)C[C@@]21C", "cell viability": "1.09 ± 0.057"}
{"smiles": "CC1(C)[C@@H](OC(=O)CCC(=O)O)CC[C@]2(C)[C@H]3C(=O)C=C4[C@@H]5C[C@@](C)(C(=O)O)CC[C@]5(C)CC[C@@]4(C)[C@]3(C)CC[C@@H]12", "cell viability": "1.02 ± 0.035"}
{"smiles": "CCC(C)C(N)=O", "note": "(centres undefined) [2-Methylbutyramide]", "cell viability": "1.05 ± 0.021"}
{"smiles": "C=CCSSSCC=C", "cell viability": "1.09 ± 0.014"}
{"smiles": "Cc1cc(O)c(C=O)c2c1C(=O)Oc1c(COC(=O)/C=C/C(=O)O)c(O)c(C(=O)O)c(C)c1O2", "cell viability": "1.05 ± 0.021"}
{"smiles": "O=C(O)[C@@H](O)[C@H](O)[C@H](O)[C@@H](O)C(=O)O", "cell viability": "1.03 ± 0.05"}
{"smiles": "Nc1nc2c(ncn2[C@H]2C[C@H](O)[C@@H](CO)O2)c(=O)[nH]1", "note": "[Desoxyguanosin]", "cell viability": "1.01 ± 0.11"}
{"smiles": "CC(=O)/C=C\\[C@@H]1[C@@]2(C)CCCC(C)(C)C2CC[C@@]1(C)O", "note": "(some centres undefined)", "cell viability": "1.14 ± 0.05"}
{"smiles": "CC(=O)OCC(=O)[C@@]12OC3(CCCC3)O[C@@H]1C[C@H]1[C@@H]3CCC4=CC(=O)C=C[C@]4(C)[C@@]3(F)[C@@H](O)C[C@@]12C", "cell viability": "0.896 ± 0.16"}
{"smiles": "CC(=O)Oc1cccc(O)c1", "cell viability": "1.06 ± 0.042"}
{"smiles": "CCCOc1ccccc1-c1nc2[nH]nnc2c(=O)[nH]1", "cell viability": "0.973 ± 0.14"}
